Source: ChEMBL document CHEMBL1961873, “Compounds: GSK PKIS; Assays: Nanosyn kinase panel” (2012)

Key:
[1] = target: Protein kinase C gamma type (Homo sapiens) (UniProt P05129); conditions: at 1 µM;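 note: each value is an averaged percent inhibition of the enzyme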
[2] = target: T1, Protein kinase C iota type (Homo sapiens) (UniProt P41743); conditions: at 0.1 µM
T1 sequence (whole entry): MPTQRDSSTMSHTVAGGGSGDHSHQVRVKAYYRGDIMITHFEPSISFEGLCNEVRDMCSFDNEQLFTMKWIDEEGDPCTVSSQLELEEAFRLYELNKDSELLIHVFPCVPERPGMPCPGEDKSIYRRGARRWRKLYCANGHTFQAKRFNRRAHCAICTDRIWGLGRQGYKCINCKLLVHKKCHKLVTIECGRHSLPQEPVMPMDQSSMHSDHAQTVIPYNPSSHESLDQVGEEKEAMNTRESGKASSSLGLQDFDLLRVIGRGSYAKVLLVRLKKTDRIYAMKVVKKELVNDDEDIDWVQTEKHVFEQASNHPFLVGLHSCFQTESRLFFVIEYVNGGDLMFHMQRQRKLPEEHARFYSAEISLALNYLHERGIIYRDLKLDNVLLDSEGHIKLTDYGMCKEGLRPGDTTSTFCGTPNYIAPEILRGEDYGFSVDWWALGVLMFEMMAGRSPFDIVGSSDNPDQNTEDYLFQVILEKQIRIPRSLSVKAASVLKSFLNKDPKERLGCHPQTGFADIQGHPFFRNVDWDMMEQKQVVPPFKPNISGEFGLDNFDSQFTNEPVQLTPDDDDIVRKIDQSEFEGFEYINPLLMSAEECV

[3] = target: T1, Protein kinase C iota type (Homo sapiens); conditions: at 1 µM
[4] = target: Protein kinase C theta type (Homo sapiens) (UniProt Q04759); conditions: at 0.1 µM
Sequence of Protein kinase C theta type (Homo sapiens) (Q04759 whole entry, looked up): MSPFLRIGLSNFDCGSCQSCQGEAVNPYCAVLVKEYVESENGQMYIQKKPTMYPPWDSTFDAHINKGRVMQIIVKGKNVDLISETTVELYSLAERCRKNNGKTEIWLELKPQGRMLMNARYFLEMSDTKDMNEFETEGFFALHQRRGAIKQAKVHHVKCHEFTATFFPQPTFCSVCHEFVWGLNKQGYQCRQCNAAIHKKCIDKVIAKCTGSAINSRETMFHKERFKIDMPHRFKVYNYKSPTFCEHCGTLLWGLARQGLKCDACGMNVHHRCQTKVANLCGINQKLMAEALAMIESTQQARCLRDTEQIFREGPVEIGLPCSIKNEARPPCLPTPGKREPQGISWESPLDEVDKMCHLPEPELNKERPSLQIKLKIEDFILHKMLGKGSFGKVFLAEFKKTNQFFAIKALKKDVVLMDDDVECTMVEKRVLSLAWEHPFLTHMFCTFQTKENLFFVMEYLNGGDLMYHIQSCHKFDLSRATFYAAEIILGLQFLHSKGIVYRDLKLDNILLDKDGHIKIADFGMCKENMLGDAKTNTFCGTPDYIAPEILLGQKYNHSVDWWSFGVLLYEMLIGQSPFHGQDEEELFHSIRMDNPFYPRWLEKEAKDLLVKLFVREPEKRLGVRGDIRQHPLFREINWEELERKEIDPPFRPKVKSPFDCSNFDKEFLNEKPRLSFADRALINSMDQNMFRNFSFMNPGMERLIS

[5] = target: Protein kinase C theta type (Homo sapiens) (UniProt Q04759); conditions: at 1 µM
[6] = target: Protein kinase C beta type (Homo sapiens) (UniProt P05771); conditions: at 0.1 µM
Sequence of Protein kinase C beta type (Homo sapiens) (P05771 2-671 limits assumed): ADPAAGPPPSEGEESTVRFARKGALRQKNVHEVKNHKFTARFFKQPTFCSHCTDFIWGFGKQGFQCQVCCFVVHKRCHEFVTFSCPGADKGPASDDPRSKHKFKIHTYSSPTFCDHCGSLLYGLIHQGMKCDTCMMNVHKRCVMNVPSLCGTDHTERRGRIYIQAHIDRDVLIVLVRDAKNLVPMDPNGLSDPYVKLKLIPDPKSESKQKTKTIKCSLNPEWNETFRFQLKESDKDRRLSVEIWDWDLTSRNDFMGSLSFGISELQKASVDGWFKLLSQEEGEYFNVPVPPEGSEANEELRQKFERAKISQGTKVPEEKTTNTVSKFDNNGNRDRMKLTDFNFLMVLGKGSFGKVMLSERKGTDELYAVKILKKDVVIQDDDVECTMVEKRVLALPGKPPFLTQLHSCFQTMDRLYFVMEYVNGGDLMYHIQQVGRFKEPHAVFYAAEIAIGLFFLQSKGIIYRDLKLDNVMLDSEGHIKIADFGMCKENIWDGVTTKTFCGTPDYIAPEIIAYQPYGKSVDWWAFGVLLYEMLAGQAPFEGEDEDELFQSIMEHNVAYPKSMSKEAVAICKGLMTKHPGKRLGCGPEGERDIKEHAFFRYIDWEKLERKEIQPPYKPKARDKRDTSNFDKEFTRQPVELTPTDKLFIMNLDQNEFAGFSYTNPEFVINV

[7] = target: Protein kinase C beta type (Homo sapiens) (UniProt P05771); conditions: at 1 µM
[8] = target: T2, Serine/threonine-protein kinase D1 (Homo sapiens) (UniProt Q15139); conditions: at 0.1 µM
T2 sequence (whole entry): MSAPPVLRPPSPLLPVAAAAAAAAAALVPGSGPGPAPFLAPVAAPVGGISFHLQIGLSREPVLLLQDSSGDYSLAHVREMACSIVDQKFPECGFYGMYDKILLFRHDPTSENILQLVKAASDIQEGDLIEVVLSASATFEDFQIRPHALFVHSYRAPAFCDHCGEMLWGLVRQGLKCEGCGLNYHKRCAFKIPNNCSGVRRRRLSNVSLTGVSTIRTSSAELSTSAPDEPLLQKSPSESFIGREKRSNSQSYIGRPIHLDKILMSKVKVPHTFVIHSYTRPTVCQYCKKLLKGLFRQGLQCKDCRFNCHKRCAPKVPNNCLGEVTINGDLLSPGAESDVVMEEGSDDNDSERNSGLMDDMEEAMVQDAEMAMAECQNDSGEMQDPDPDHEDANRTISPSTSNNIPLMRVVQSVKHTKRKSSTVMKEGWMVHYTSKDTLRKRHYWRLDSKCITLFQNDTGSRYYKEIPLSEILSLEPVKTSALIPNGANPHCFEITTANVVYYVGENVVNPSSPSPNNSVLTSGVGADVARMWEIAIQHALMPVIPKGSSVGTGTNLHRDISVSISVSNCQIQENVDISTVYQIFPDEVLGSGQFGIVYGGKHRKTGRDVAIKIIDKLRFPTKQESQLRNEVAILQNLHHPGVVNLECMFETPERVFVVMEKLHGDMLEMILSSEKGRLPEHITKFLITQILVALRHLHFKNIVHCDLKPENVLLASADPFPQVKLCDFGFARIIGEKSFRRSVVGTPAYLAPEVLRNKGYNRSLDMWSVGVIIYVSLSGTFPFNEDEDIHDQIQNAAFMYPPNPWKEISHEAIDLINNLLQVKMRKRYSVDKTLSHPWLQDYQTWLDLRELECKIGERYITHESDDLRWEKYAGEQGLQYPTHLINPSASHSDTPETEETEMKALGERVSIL

[9] = target: T2, Serine/threonine-protein kinase D1 (Homo sapiens); conditions: at 1 µM
[10] = target: T3, Serine/threonine-protein kinase D2 (Homo sapiens) (UniProt Q9BZL6); conditions: at 0.1 µM
T3 sequence (whole entry): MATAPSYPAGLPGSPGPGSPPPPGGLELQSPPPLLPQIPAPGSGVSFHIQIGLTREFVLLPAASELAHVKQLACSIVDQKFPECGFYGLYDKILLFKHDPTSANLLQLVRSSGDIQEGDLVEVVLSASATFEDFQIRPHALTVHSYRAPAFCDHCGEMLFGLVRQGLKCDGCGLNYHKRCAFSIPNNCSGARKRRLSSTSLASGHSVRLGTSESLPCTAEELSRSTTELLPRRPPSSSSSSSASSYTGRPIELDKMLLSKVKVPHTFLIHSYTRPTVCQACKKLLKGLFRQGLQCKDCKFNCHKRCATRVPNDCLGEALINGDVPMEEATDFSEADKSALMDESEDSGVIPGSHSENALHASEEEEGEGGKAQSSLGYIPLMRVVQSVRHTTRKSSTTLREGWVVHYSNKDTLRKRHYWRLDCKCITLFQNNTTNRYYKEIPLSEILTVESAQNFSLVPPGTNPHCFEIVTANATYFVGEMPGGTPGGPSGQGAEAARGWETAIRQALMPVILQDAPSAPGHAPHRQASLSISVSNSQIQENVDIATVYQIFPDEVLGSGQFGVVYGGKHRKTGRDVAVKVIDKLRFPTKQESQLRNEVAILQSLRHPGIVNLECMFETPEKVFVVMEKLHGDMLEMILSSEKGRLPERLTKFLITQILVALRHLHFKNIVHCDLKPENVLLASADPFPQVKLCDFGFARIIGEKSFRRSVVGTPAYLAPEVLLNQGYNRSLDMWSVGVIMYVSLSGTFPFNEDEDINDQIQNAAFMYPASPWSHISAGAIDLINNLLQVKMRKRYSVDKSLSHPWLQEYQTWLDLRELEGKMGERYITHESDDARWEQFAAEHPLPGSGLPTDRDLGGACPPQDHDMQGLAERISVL

[11] = target: T3, Serine/threonine-protein kinase D2 (Homo sapiens); conditions: at 1 µM
[12] = target: T4, Serine/threonine-protein kinase D3 (Homo sapiens) (UniProt O94806); conditions: at 0.1 µM
T4 sequence (whole entry): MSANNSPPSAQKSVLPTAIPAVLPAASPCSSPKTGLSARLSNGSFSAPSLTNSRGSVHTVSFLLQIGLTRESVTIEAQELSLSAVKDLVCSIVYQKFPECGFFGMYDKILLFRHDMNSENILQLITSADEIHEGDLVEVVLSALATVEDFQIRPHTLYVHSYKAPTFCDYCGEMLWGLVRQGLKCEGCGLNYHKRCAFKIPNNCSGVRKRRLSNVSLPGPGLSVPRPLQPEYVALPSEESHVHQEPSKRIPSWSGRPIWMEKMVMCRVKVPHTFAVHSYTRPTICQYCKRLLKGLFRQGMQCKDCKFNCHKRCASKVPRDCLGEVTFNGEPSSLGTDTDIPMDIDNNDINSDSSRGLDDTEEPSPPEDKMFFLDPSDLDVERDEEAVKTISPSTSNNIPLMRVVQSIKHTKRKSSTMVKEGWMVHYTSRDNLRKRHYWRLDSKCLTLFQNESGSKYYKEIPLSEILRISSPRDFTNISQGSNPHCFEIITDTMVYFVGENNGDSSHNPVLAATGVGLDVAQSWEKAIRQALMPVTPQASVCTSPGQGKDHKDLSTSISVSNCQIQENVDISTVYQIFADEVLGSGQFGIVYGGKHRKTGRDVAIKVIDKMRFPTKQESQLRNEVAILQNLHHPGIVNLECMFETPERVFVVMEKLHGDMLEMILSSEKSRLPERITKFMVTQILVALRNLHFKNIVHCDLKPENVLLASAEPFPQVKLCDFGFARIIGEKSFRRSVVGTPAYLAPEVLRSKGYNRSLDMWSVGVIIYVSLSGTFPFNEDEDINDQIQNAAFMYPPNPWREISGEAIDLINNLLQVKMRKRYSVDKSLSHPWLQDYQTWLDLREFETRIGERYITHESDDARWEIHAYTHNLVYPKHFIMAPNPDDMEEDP

[13] = target: T4, Serine/threonine-protein kinase D3 (Homo sapiens); conditions: at 1 µM
[14] = target: T5, cGMP-dependent protein kinase 1 (Homo sapiens) (UniProt Q13976); conditions: at 0.1 µM
T5 sequence (whole entry): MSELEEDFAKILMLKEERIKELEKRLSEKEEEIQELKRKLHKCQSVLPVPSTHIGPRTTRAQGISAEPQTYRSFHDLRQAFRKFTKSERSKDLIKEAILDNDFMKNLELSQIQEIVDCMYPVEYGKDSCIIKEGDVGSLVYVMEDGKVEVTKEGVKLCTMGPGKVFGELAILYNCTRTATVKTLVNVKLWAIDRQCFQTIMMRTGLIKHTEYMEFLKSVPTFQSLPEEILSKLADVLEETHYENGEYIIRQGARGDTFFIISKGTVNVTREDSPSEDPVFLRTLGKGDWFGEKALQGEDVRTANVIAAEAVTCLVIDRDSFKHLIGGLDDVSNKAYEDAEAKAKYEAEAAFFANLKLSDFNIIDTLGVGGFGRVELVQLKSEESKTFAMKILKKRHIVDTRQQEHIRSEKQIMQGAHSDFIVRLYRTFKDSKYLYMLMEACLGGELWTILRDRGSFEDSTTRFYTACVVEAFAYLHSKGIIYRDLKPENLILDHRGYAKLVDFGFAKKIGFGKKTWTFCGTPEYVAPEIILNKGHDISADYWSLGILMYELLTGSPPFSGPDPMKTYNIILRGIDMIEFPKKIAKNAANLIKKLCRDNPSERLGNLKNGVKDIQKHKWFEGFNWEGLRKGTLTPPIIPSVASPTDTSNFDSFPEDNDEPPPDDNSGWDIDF

[15] = target: T5, cGMP-dependent protein kinase 1 (Homo sapiens); conditions: at 1 µM
[16] = target: T6, cGMP-dependent protein kinase 2 (Homo sapiens) (UniProt Q13237); conditions: at 0.1 µM
T6 sequence (whole entry): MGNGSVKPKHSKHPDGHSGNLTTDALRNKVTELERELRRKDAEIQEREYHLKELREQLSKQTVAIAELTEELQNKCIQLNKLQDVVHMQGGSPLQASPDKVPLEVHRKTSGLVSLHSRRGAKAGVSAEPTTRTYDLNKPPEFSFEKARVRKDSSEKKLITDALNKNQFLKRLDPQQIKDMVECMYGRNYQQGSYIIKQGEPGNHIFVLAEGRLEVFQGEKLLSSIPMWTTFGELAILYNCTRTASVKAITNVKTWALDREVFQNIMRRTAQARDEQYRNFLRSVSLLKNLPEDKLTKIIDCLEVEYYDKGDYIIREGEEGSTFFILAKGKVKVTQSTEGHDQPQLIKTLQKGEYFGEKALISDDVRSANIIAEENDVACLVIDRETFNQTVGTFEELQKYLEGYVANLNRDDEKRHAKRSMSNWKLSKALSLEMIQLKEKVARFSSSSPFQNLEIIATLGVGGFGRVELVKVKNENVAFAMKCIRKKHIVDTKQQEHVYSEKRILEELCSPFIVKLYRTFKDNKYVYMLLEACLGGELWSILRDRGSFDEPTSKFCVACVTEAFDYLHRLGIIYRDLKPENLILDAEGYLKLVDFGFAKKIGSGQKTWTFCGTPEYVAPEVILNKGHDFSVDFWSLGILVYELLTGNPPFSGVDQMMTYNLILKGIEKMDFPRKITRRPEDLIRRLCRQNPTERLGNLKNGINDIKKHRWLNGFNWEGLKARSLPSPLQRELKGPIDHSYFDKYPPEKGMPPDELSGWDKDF

[17] = target: T6, cGMP-dependent protein kinase 2 (Homo sapiens); conditions: at 1 µM
[18] = target: T7, cAMP-dependent protein kinase catalytic subunit PRKX (Homo sapiens) (UniProt P51817); conditions: at 0.1 µM
T7 sequence (whole entry): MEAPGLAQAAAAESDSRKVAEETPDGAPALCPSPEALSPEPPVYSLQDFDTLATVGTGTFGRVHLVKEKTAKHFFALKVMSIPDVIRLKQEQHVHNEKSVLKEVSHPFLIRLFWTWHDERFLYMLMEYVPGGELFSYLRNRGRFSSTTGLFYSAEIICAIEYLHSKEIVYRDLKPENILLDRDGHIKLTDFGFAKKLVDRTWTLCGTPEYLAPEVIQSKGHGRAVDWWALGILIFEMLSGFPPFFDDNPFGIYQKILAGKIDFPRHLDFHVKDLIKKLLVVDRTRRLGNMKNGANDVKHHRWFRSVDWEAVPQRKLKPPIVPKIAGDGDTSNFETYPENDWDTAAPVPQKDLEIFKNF

[19] = target: T7, cAMP-dependent protein kinase catalytic subunit PRKX (Homo sapiens); conditions: at 1 µM
[20] = target: Rho-associated protein kinase 1 (Homo sapiens) (UniProt Q13464); conditions: at 0.1 µM;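 note: values are mean percent inhibition of ROCK1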
Sequence of Rho-associated protein kinase 1 (Homo sapiens) (Q13464 2-1354 limits assumed): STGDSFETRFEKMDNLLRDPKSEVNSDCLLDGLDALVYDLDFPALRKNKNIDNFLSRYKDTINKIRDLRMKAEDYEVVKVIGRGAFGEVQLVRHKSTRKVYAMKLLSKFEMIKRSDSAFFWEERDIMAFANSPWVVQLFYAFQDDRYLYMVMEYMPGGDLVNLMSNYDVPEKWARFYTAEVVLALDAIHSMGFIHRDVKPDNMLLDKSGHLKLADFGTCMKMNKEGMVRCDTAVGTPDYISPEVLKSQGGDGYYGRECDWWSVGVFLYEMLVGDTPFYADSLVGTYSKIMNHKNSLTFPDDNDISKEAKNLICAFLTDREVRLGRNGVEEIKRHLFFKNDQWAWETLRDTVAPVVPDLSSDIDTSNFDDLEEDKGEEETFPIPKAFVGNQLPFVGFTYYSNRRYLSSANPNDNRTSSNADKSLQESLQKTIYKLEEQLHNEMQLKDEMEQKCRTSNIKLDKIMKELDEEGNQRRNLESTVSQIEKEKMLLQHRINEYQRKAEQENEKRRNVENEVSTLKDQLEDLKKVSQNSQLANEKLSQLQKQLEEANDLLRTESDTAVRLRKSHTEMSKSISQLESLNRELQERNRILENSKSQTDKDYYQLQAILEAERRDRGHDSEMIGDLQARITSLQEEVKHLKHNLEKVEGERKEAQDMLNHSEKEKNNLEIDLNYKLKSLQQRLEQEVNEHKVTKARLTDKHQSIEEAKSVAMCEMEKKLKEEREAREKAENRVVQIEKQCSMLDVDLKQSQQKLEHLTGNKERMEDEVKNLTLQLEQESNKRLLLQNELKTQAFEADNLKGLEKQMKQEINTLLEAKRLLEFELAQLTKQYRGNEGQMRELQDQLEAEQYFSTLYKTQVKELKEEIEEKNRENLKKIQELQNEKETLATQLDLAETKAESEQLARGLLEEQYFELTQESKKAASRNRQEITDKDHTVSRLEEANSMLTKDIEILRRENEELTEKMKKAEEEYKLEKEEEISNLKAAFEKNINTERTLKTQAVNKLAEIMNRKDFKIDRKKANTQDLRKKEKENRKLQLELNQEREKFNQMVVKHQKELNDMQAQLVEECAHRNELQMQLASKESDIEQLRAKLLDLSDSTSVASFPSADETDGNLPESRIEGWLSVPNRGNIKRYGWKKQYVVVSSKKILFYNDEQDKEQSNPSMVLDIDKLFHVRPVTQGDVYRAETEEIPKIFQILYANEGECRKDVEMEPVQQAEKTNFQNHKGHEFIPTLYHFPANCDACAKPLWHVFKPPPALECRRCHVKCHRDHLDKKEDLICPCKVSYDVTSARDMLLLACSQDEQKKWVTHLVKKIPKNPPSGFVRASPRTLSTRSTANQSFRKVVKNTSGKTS

SMILES | inhibition [1] | inhibition [2] | inhibition [3] | inhibition [4] | inhibition [5] | inhibition [6] | inhibition [7] | inhibition [8] | inhibition [9] | inhibition [10] | inhibition [11] | inhibition [12] | inhibition [13] | inhibition [14] | inhibition [15] | inhibition [16] | inhibition [17] | inhibition [18] | inhibition [19] | inhibition [20]
CC(C)c1ccc(Nc2nccc(-c3cnn4ncccc34)n2)cc1 | 5.49% | 0.41% | -0.49% | 0.56% | 2.84% | 0.59% | 1.47% | 2.12% | 15.9% | 1.32% | 15.6% | 2.22% | 15.6% | 0.59% | 4.3% | 1.01% | 3.05% | 0.91% | 1.43% | 0.36%
Cc1ccc(O)cc1Nc1ccnc2ccc(S(C)(=O)=O)cc12 | 4.87% | 3.04% | 1.3% | 3.39% | 7.6% | 2.21% | 4.59% | 5.19% | 24.7% | 7.07% | 33.2% | 6.86% | 22.7% | 2.84% | 4.22% | 1.71% | 4.03% | 2.75% | 4.14% | 1.34%
